Screens from PubChem BioAssay.
TrxR1 inh – rat TrxR1 inhibition | O89049 | recombinant rTrxR1, NADPH fluorescence consumption, selenite substrate | Potency, µM (highest dose often 114 µM), actives largely listed as inhibitors | 390,000 compounds, 1% hits | AID 588453; also: nearly all actives have a fitted effect of over 65% in size
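Rat TrxR1 (90 nM in the dispensed reagent) was pre-reduced with 400 uM NADPH for 5 min at room temperature, then incubated with compound for 15 min. After 400 uM selenite was added, NADPH fluorescence (Ex 340/Em 450 nm) was followed for 8 min.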
Nrf2 inh – Nrf2 pathway inhibition | Potency, µM (series often up to 46 µM), hits mostly inhibitors | 360,000 compounds, 2.1% hits | A549 ARE-Fluc reporter, luciferase luminescence, 18-24 h; also: nearly all actives have a fitted effect of over 60% in size
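In this cell-based qHTS, ARE-driven firefly luciferase in A549 cells reports Nrf2 activity; the luminescent signal after BugLite lysis is the measured value, with a prior CellTiter-Fluor read for cell health.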
Nrf2 activator – activators of Nrf2 (ARE) signaling; AREc32 ARE-luciferase reporter (MCF7-derived line), luminescence, 24 h; Potency, µM (top dose mostly 46.1 µM), hits mostly activators; 410,000 compounds, 0.31% hits; also: nearly all actives have a fitted effect of over 65% in size
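AREc32_Fluc, 1000 cells/well, OPTI-MEM + 5% FBS, o/n 37 deg C 5% CO2; 23 nL cpd by pin tool, 24 hr; Steady-Glo 30 min RT, luminescence.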
A549 tox – kills or reduces viability of A549 cells in Nrf2 counter-screen | Potency, µM (titrated, usually from 46 µM), most hits filed as inhibitors | 390,000 compounds, 0.16% hits | A549 ARE-Fluc cells, CellTiter-Fluor viability, 18-24 h
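A549 ARE-Fluc cells in 5% FBS OPTI-MEM, 5000 cells/well, rested 2 h then exposed to compounds in concentration-response for 18-24 h at 37 °C. Viability by CellTiter-Fluor fluorescence (Ex 405/Em 525) after 30 min; luciferase luminescence (BugLite, 15 min, RT) read afterwards.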
GALK inhibitor – blocks human galactokinase activity; P51570; Purified GALK, Kinase-Glo residual ATP luminescence; Potency, µM (highest dose often 57.5 µM), actives largely listed as inhibitors; 270,000 compounds, 0.007% hits
Target sequence (P51570 whole entry, looked up): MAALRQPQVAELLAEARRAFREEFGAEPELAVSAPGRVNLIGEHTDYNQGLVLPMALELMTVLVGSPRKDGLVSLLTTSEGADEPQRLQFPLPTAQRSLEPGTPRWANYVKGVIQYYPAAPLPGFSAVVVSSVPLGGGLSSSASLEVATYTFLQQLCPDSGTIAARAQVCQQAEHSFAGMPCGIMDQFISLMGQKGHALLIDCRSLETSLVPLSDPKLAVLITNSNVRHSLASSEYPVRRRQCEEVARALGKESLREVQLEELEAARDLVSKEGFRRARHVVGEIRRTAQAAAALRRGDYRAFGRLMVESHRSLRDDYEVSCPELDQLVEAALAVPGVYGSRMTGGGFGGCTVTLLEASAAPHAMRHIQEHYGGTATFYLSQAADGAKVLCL
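5 nM enzyme, 35 uM ATP, 100 uM galactose, 20 mM HEPES pH8.0, 5 mM MgCl2; 1 h RT; residual ATP by Kinase-Glo Plus luminescence, qHTS format.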
TrxR1 substrate – rat thioredoxin reductase 1 substrate activity; purified TrxR1 substrate turnover, NADPH consumption readout; Potency, µM (doses to about 114 µM); 390,000 compounds, 0.01% hits; AID 588456; also: nearly all actives have a fitted effect of over 50% in size
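Rat TrxR1, dispensed at 90 nM, was prereduced with 400 uM NADPH (final) for 5 min at ~22 deg C, then incubated with compound 15 min before 400 uM selenite. A first-read NADPH fluorescence drop versus no-compound background flagged substrates.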
Numbers stand for hits; 0 = inactive; ? = inconclusive; - = no result given; [ ] = another dose, or the depositor's remark. Shown are actives, neighbours in structure and some others; about 3% of the full set was active somewhere. Calls follow the shape of the dose curve; as a rule, active = well fitted curve in the direction sought with a large enough effect; inconclusive = small, poorly fitted or top-dose-only effect, or another doubt; inactive = no such curve, though single readings can be large; an effect the other way counts as inactive or inconclusive.

SMILES	TrxR1 inh	Nrf2 inh	Nrf2 activator	A549 tox	GALK inhibitor	TrxR1 substrate
COC(=O)C(Cc1c[nH]c2ccccc12)NC(=O)c1cccc(S(=O)(=O)N2CCCCC2)c1 (stereo not given)	0	0	0	0	-	0
COc1ccc(NS(=O)(=O)c2ccc3oc(SCc4ccc(F)cc4)nc3c2)cc1	0	18µM	0	0	0	0
N#C/C(=C/c1ccc(N2CCCCC2)o1)c1cccc(F)c1	7.1µM	?	14µM	0	0	0
O=[N+]([O-])c1ccc(O)c(/C=N/Nc2ccc(Cl)nn2)c1	0	3.7µM	0	?	0	0
CC(C)c1nnc(NC(=O)c2nc(S(=O)(=O)Cc3ccc(F)cc3)ncc2Cl)s1	32µM	0	?	?	0	0
CCOCCCNC(=O)/C(C#N)=C/c1cc(OC)c(O)c([N+](=O)[O-])c1	0	0	0	18µM	0	0
CSc1ccc(CCNC(=O)CCn2c(=O)c3cccn3c3cccnc32)cc1	0	?	0	0	-	0
Cc1ccc(-c2cc(C(F)(F)F)n3nc(C(=O)Nc4sc5c(c4C#N)CCC(C)C5)cc3n2)cc1 (stereo not given)	0	0	0	0	-	0
CN1CCCN=C1/C=C/c1cccs1	0	0	0	0	0	0
COc1ccc(/C=C/c2nc(C#N)c(NC3CCCCC3)o2)cc1OC	0	0	0	0	-	0
Cc1cccc(C)c1NC(=O)CSCc1cnn(-c2ccccc2)c1-n1cccc1	0	?	0	0	-	0
O=C1/C(=C\c2ccco2)SC(=S)N1c1ccccc1	0	0	?	0	-	0
O=C(NCCc1nc2ccccc2[nH]1)c1cccc(Br)c1	0	25.9µM	0	0	0	0
COc1ccc(C2NC(=O)NC(O)(C(F)(F)F)C2C(=O)c2ccccc2)cc1OC (stereo not given)	28.2µM	0	0	0	0	0
COc1ccc([N+](=O)[O-])cc1NC(=O)C(C)NNC(=O)c1cccc([N+](=O)[O-])c1 (stereo not given)	0	16µM	0	0	-	0
CCOC(=O)c1c(-c2cccs2)csc1NC(=O)CN(CC)CC	0	18µM	0	?	-	0
COc1ccc(C(=O)N/N=C/C(Br)=C/c2ccccc2)cc1	0	0	16µM	0	0	0
Cc1ccc(CN2C(=O)c3ccccc3Sc3ccc(C(=O)OCc4ccco4)cc32)cc1	0	-	0	0	-	0
O=C(COc1ccc2ccccc2c1)NC1CC(=O)N(c2ccc(F)cc2)C1 (stereo not given)	0	-	0	0	-	0
Cc1nc(CN(C)c2ncnc3cc(-c4ccc5c(c4)OCO5)ccc23)cs1	-	0	-	0	-	-
O=C1C(=O)N(C2CCN(C(=O)c3ccccc3Cl)CC2)CCN1Cc1ccc(F)cc1	0	0	0	0	-	0
CCn1c(C)nc([N+](=O)[O-])c1C(=O)O	0	0	0	0	0	0
O=C(Cn1cc(SCc2ccccc2F)c2ccccc21)N1CCCCC1	0	0	0	0	-	0
COc1ccc(-c2ccc(CNCCCSc3nnnn3C)o2)cc1Cl	0	0	0	0	-	0
COc1ccc(NC(=O)CSc2ccc3ccccc3c2)cc1S(=O)(=O)N1CCCCC1	0	7.31µM	0	0	0	0
SMILES	TrxR1 inh	Nrf2 inh	Nrf2 activator	A549 tox	GALK inhibitor	TrxR1 substrate
O=C1CCSc2ccc(S(=O)(=O)Nc3cccc(C(F)(F)F)c3)cc2N1	0	0	0	0	-	0
CC(C)(C)NS(=O)(=O)c1ccc(CCC(=O)NCc2ccco2)cc1	?	0	0	0	0	0
COc1ccc(/C=C2\C(=O)ON=C2c2ccccc2)cc1	14µM	0	0	0	0	0
Oc1cc(NCCN2CCOCC2)cc2cccnc12	11.2µM	?	0	?	-	0
Cc1cc2c(s1)c1cnn(Cc3ccc(C)c(F)c3F)c(=O)c1n2C	-	0	-	0	-	-
CC(=O)NNC(=S)NC(=O)c1cccc([N+](=O)[O-])c1	50.1µM	0	0	0	0	0
Cc1cccc(/C=C/C(=O)c2ccc([N+](=O)[O-])o2)c1	1.3µM	?	?	?	-	0
Cc1nnc2n(c1=O)C(CS(=O)(=O)c1ccccc1)CS2 (stereo not given)	0	0	0	0	0	0
CCOC(=O)c1cccc(NC(=O)[C@@H](c2ccccc2)N2Cc3ccccc3C2=O)c1	0	0	0	0	-	0
CCOc1ccc(NC(=O)N2CCN3CCCCC3C2)cc1 (stereo not given)	0	0	0	0	-	0
COc1ccc(NC(=O)C(=O)NCC(c2cccnc2)N2CCc3ccccc3C2)cc1 (stereo not given)	0	?	0	0	-	0
N#Cc1c(C(F)(F)F)cc(-c2cccs2)nc1SCc1ccc(F)cc1	?	0	0	0	-	0
COc1ccc(C(=O)n2nc(-c3ccco3)nc2NCc2cccs2)cc1	22µM	?	0	0	-	0
O=C(Nc1ccc(Cc2ccncc2)cc1)C1CCC(N2C(=O)C3C4C=CC(C5CC45)C3C2=O)CC1 (stereo not given)	0	18.4µM	0	?	0	0
COc1ccc(N(C)C(=O)c2cc3c(s2)-c2c(C)cccc2OC3)c(OC)c1	0	21µM	0	0	-	0
Cc1ccc(OCc2nnc(SCC(=O)Nc3ccccc3C(C)C)o2)cc1	0	-	0	0	-	0
CN(N=O)c1ccc(/C=C2\C=Cc3ccccc32)cc1	0	-	-	-	-	0
Cc1cc2c(cc1S(=O)(=O)N1CCC(C(N)=O)CC1)OCC(=O)N2	0	-	0	0	-	0
Cc1ccc2nc(N(CCN3CCOCC3)C(=O)CCS(=O)(=O)c3ccccc3)sc2c1	0	?	?	0	-	0
O=C(CCS(=O)(=O)c1ccccc1)N(CCCN1CCOCC1)c1nc2ccccc2s1	14.1µM	0	?	0	-	0
CCOC(=O)c1cnc(SCC(=O)Nc2cc(OC)ccc2OC)nc1N	0	10µM	0	0	0	0
Cc1cc(C)c(NC(=O)Cn2c(=O)n(Cc3ccc(C(=O)NCc4ccc5c(c4)OCO5)cc3)c(=O)c3ccccc32)c(C)c1	0	15µM	0	0	-	0
Cc1c(C(C)C)c(=O)n(-c2ccc(S(=O)(=O)NC3CCCCC3)cc2)n1C	0	14.6µM	0	0	0	0
Cc1ccc(Cl)cc1NC(=O)C1COc2ccccc2O1 (stereo not given)	0	0	0	0	0	0
CC1=C(SCc2ccccc2)C(=O)c2ccccc2C1=O	0	0	0	0	-	0[2.29 µM]
